About 490 (0.26%) of roughly 190,000 compounds were called active. Rule as the data show it: active = fluorescence above about 89; inactive = the rest. What follows is part of a selection rich in actives, with near analogues and random picks from the rest.
Test: compound fluorescence on glutathione beads, profiling panel, artefact control, biophysical, 488/530 nm, flow cytometry (AID 1776);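 also: glutathione beads carrying GST-tagged Bcl family fusion proteins plus one bare bead set; values are compound well signal with DMSO vehicle wells as background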
Conditions: GSH beads flow cytometry, compound fluorescence 488/530 nm; at 10 µM; hits give high values

Row | Compound | fluorescence (KMESF)
1 | Cc1cc(=O)[nH]c(SCc2cccc(F)c2)n1 | 31 (inactive)
2 | Cc1ccc(S(=O)(=O)NCCC(c2ccccc2)c2ccccc2)cc1C(=O)O | 12 (inactive)
3 | COc1ccccc1OCCC(=O)OCC(=O)NC(=O)NC(C)(C)C | 260 (active)
4 | COc1cc(-c2nnn(CC(=O)NCc3ccccc3)n2)cc(OC)c1OC | 13 (inactive)
5 | COC(=O)C1NN=C(C(=O)c2ccc(Br)cc2)C1c1cccc(Br)c1 (stereo unspecified) | 10 (inactive)
6 | NC(=O)Cc1ccc2sc(-c3ccccc3)nc2c1 | 4 (inactive)
7 | CSCC(=O)N1CCCC(C(=O)c2cc(F)ccc2F)C1 (stereo unspecified) | 11 (inactive)
8 | Cc1ccc(CCC(=O)Nc2ncc(Cc3cc(Cl)ccc3Cl)s2)o1 | 7 (inactive)
9 | COC(=O)CC1=NN(c2nc(C)cc(C)n2)C(=O)C1 | 14 (inactive)
10 | COc1cccc(OC)c1C(=O)OCC(=O)/C(C#N)=C(\C)N | 11 (inactive)
11 | S=c1[nH]ccn1-c1ccc(Cl)cc1 | 11 (inactive)
12 | Cc1ccccc1-n1nnnc1SCCCC(=O)c1ccc(F)cc1 | 11 (inactive)
13 | CCOc1ccc(S(=O)(=O)N/N=C(\C)c2ccc(Cl)c(Cl)c2Cl)cc1 | 18 (inactive)
14 | COC(=O)c1ccc(-c2noc(CN(Cc3ccccn3)CC3CCCO3)n2)cc1 (stereo unspecified) | 18 (inactive)
15 | Cc1ccc2nc3n(c(=O)c2c1)CCC3 | 45 (inactive)
16 | O=C(/C=C/c1ccc(F)cc1)NC(=S)NNC(=O)c1cccnc1 | 7 (inactive)
17 | Cc1ccc2c(Cl)c(C(=O)Nc3nn[nH]n3)sc2c1 | 15 (inactive)
18 | COc1ccccc1-n1c(=S)[nH]c2c(sc(=S)n2-c2ccc(C)cc2C)c1=O | 25 (inactive)
19 | CC(C)c1nc(CNC(=O)CC2C(=O)NCCN2Cc2ccoc2)cs1 (stereo unspecified) | 15 (inactive)

Row | Compound | fluorescence (KMESF)
20 | CCC1C=C(c2ccccc2)C=CN=C1N(CC)CC (stereo unspecified) | 5 (inactive)
21 | O=C(Nc1ccccc1F)c1ccccc1-c1ccccc1 | 15 (inactive)
22 | Cc1ccc(C(=O)NN(CCC#N)C2=NS(=O)(=O)c3ccccc32)cc1 | 20 (inactive)
23 | COc1cccc(NC(=O)COC(=O)CCOc2ccccc2OC)c1 | 10 (inactive)
24 | O=C(CSc1nc2ccccc2[nH]1)Nc1nc(-c2ccccc2)c(-c2ccccc2)o1 | 12 (inactive)
25 | Cc1ccc(C)c(-n2nnnc2SCC(=O)c2c(N)n(C)c(=O)n(C)c2=O)c1 | 179 (active)
26 | O=C(NCCCN1CCOCC1)c1ccc(N2CCCC2)c([N+](=O)[O-])c1 | 15 (inactive)
27 | CNC(=O)CSc1nnnn1-c1ccc(C)cc1C | 23 (inactive)
28 | Cc1cc(C)cc(C(=O)NC2C(=O)N3C(C(=O)O)=C(CSc4nnc(C)s4)CSC23)c1 (stereo unspecified) | 12 (inactive)
29 | Cc1cccc(Oc2c([N+](=O)[O-])c(=O)n(C)c3ccccc23)c1 | 55 (inactive)
30 | CN(c1ccccc1)c1ccc(/C=c2\s/c(=C(/C#N)C(=O)C(C)(C)C)n(Cc3ccco3)c2=O)cc1 | 145 (active)
31 | Cc1ncc(CC(=O)n2cc(C(=O)c3cc(Cl)ccc3O)cn2)s1 | 256 (active)
32 | O=C(COc1ccc(NC(=O)c2ccccc2[N+](=O)[O-])cc1)c1ccc(F)cc1 | 23 (inactive)
33 | CCCc1c(C)nc2c(Br)cccc2c1Cl | 17 (inactive)
34 | Cc1cc([N+](=O)[O-])ccc1NC(=O)C1CCCO1 (stereo unspecified) | 8 (inactive)
35 | COc1ccccc1CNC(=O)CN1CCC(n2cnc3cc(F)ccc32)CC1 | 10 (inactive)
36 | CCCCCc1nnc(NC(=O)c2ccc(=O)n(C)n2)s1 | 16 (inactive)
37 | C/C(=N/NC(=S)Nc1ccccc1)c1ccc2c(c1)OCO2 | 5 (inactive)
38 | CCN(CC)C(=O)CN(c1cccc([N+](=O)[O-])c1)S(=O)(=O)c1ccccc1 | 52 (inactive)

Row | Compound | fluorescence (KMESF)
39 | CCOC(=O)C1=C(C)NC(=O)NC1c1ccccc1 (stereo unspecified) | 17 (inactive)
40 | Cn1nccc1CNC(=O)c1ccnn1C | 9 (inactive)
41 | O=C(N/N=C/c1ccccn1)C12CC3CC(CC(C3)C1)C2 | 10 (inactive)
42 | Cc1cc(NC(=O)CN2C(=O)NC(CCc3ccccc3)C2=O)no1 (stereo unspecified) | 13 (inactive)
43 | CCOc1ccc(S(=O)(=O)N(CC(=O)O)c2ccccc2)cc1 | 264 (active)
44 | COc1cc(NC(=O)c2ccccc2NS(=O)(=O)c2ccc(Cl)s2)cc(OC)c1 | 9 (inactive)
45 | CN1CCN(C(=O)N2c3ccccc3CCc3ccccc32)CC1 | 13 (inactive)
46 | Cc1cc(SCC(=O)NCCN2C(=O)CSC2=O)nc2ccccc12 | 15 (inactive)
47 | Cc1ccc(Cl)cc1NC(=O)COC(=O)C1CCCCC1 | 249 (active)
48 | COc1cc(-c2cc(C(=O)OCC(=O)Nc3ccc4c(c3)OCO4)c3ccccc3n2)cc(OC)c1OC | 4 (inactive)
49 | S=C(Nc1cccc(Br)c1)N1CCn2cccc2C1c1cccnc1 (stereo unspecified) | 15 (inactive)
50 | O=C(COC(=O)C1CCCCC1)Nc1ccc([N+](=O)[O-])cc1 | 25 (inactive)
51 | Cc1ccc(CN(Cc2cccnc2)C(=S)Nc2cc(Cl)ccc2C)cc1 | 15 (inactive)
52 | O=C(c1ccc(OC2CCN(C(=O)c3cccnc3)CC2)cc1)N1CCCCCC1 | 11 (inactive)
53 | O=C(/C=C/c1cn(-c2ccccc2)nc1-c1ccc2c(c1)OCCO2)NCCCN1CCOCC1 | 15 (inactive)
54 | O=S(=O)(Nc1cc(S(=O)(=O)N2CCOCC2)ccc1N1CCCC1)c1cccs1 | 19 (inactive)
55 | CCCCCC(=O)Nc1ccc(S(=O)(=O)Nc2ccc(Cl)nn2)cc1 | 11 (inactive)
56 | COc1ccc(C(=O)NNc2cc(C)nc(NNC(=O)c3ccc(OC)cc3)n2)cc1 | 11 (inactive)

Source: PubChem BioAssay AID1776 (NMMLSC, 2009)
